Records with an inconclusive call do not appear. Calls of active or inactive are those of the source. Calls follow the shape of the dose curve; as a rule, active = well fitted inhibition curve with a large enough effect; inconclusive = small, poorly fitted or top-dose-only effect; inactive = flat fitted curve, though single readings scatter.
Biological target: Dual specificity tyrosine-phosphorylation-regulated kinase 1A (Homo sapiens) (UniProt Q13627)
Assay: Confirmation Assay for Inhibitors of Dyrk1a (Kinase-Glo Assay): KU probe
Conditions: Kinase-Glo ATP luminescence; series mostly up to 76.9 µM
Outline: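 Luminescence from leftover ATP (Kinase-Glo) served as read-out after Dyrk1A (5 nM) phosphorylated DYRKtide (8 uM) using 2 uM ATP over 2 h at ambient temperature, pH 7.5.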

Row | Structure (SMILES) | Potency
1 | Cc1csc(CNc2ncnc3ccc(-c4ccc(CO)o4)cc23)n1 | 10400 nM (active)
2 | c1cncc(CNc2ncncc2-c2ccc3c(c2)OCO3)c1 | 26000 nM (active)
3 | CCN(C)c1ncnc2ccc(-c3ccc4c(c3)OCO4)cc12 | 260 nM (active)
4 | COc1cccc(-c2ccnc(NCc3ccc(Cl)cc3)n2)c1 | 7330 nM (active)
5 | CCCNc1ncnc2ccc(-c3ccc4c(c3)OCO4)cc12 | 116 nM (active)
6 | c1nc(NCC2CCCC2)c2cc(-c3ccc4c(c3)OCO4)ccc2n1 | 65.4 nM (active)
7 | Brc1ccc(CNc2nccc(-c3ccc4c(c3)OCO4)n2)cc1Br | 823 nM (active)
8 | Clc1ccc(Nc2nccc(-c3ccc4c(c3)OCO4)n2)cc1 | 519 nM (active)
9 | Cc1csc(CNc2ncnc3ccc(-c4ccc(C(=O)O)o4)cc23)n1 | 23200 nM (active)
10 | c1cncc(CNc2nccc(-c3ccc4c(c3)OCO4)n2)c1 | 36.8 nM (active)
11 | Clc1ccc(CNc2ncncc2-c2ccc3c(c2)OCO3)cc1 | 26000 nM (active)
12 | c1nc(NCC2CCOC2)c2cc(-c3ccc4c(c3)OCO4)ccc2n1 (centres undefined) | 92.3 nM (active)
13 | FC(F)(F)c1cccc(Nc2nccc(-c3ccc4c(c3)OCO4)n2)c1 | 65.4 nM (active)
14 | c1cncc(CNc2nccc(-c3ccc4cn[nH]c4c3)n2)c1 | 207 nM (active)
15 | Cc1c(-c2ccnc(Nc3cc(Br)cc(C(F)(F)F)c3)n2)sc(=O)n1C | 130 nM (active)
16 | CN(CC1CCCCO1)c1ncnc2ccc(-c3ccc4c(c3)OCO4)cc12 (centres undefined) | 207 nM (active)
17 | O=C(Nc1ccnc(-c2ccc3c(c2)OCO3)n1)c1ccncn1 | inactive
18 | Brc1ccc(CNc2ccnc(-c3ccc4c(c3)OCO4)n2)cc1Br | inactive
19 | CC(C)(C)CNc1ncnc2ccc(-c3ccc(C(=O)O)o3)cc12 | 2320 nM (active)
20 | O=C(O)c1ccc(-c2ccc3ncnc(NCC4CCCO4)c3c2)o1 (centres undefined) | 20700 nM (active)
21 | O=[N+]([O-])c1cc(Nc2nccc(-c3ccc4c(c3)OCO4)n2)cc(C(F)(F)F)c1 | 146 nM (active)
22 | Clc1ccc(CNc2nccc(-c3ccc4c(c3)OCCO4)n2)cc1Cl | 207 nM (active)
23 | CN(C)c1ccc(-c2ncccn2)cc1 | inactive
24 | c1cncc(CNc2ccnc(-c3ccc4[nH]ncc4c3)n2)c1 | 654 nM (active)

From PubChem BioAssay AID624093 (National Center for Advancing Translational Sciences (NCATS), 2012)
